Laboratory results taken from PubChem BioAssay AID2391 (Southern Research Specialized Biocontainment Screening …, 2010).
The campaign covered roughly 310,000 compounds. About 410 (0.13%) were called active. Inconclusive results (about 2%) are left out. No rule for the calls is given here. A selection follows. Potency and affinity values are given separately.

Experiment: RSV antiviral activity via CPE protection, HEp-2 cells, primary 10 µM value included (AID 2391)
Conditions: RSV-induced CPE inhibition, at 10 µM, stronger effect = higher value

CPE inhibition, inactive:
Cc1ccc(OCCOC(=O)c2cccc(S(=O)(=O)N3CC(C)OC(C)C3)c2)cc1 (configuration not stated) 3.28%, COc1cccc(-n2c(C)cc(/C=C3/C(=N)N4C(=NC3=O)SN=C4S(C)(=O)=O)c2C)c1 16.5%, COc1ccc(/C=C2\C(=N)N3N=C(CC(=O)N4CCOCC4)SC3=NC2=O)cc1 -0.02%, COc1ccc(-n2c(C)cc(/C=C3\C(=N)N4N=C(CC(=O)N5CCOCC5)SC4=NC3=O)c2C)cc1 3.44%, Cc1cc(/C=C2/C(=N)N3C(=NC2=O)SN=C3S(C)(=O)=O)c(C)n1-c1ccc(F)cc1 7.04%, Cc1cc(/C=C2\C(=N)N3N=C(CC(=O)N4CCOCC4)SC3=NC2=O)c(C)n1-c1ccccc1 7.24%, COc1ccc(OC)c(-n2c(C)cc(/C=C3\C(=N)N4N=C(CC(=O)N5CCOCC5)SC4=NC3=O)c2C)c1 17%, CCC1=NN2C(=N)/C(=C\c3cccn3-c3ccc(OC)cc3)C(=O)N=C2S1 5.71%, O=C(N/N=C/c1ccc(Cl)cc1)C(=O)N1CCCCCC1 -0.12%, O=C(NCc1ccco1)/C(=C\c1cccs1)NC(=O)c1ccco1 -0.55%, Nc1nc(N2CCCCC2)nc(N2CCCCC2)n1 0.85%, NS(=O)(=O)c1ccc(CNS(=O)(=O)c2ccc3c(c2)OCCO3)cc1 2.01%, Cc1cc(=O)oc2cc(NC(=O)c3cccc(F)c3)ccc12 4.53%, Clc1ccc(-n2c(SCc3nc4ccccc4[nH]3)nnc2-c2ccncc2)cc1 0.34%, CC(=O)NC(c1ccc(F)cc1)c1cccnc1 (configuration not stated) 1.45%, CCc1nc(SCC(=O)c2cccc([N+](=O)[O-])c2)n[nH]1 1.44%, CC(=O)C1=C(C)N(Cc2ccccc2)C(=O)N[C@H]1c1cccc(C(F)(F)F)c1 4.45%, CCN1C(=O)N[C@@H](c2ccc(Br)cc2)C(C(=O)OC)=C1C 5.67%, CC(=O)C1=C(C)N(Cc2ccccc2)C(=O)N[C@@H]1c1cccc(C(F)(F)F)c1 0.41%, CCN1C(=O)N[C@H](c2ccc(Br)cc2)C(C(=O)OC)=C1C 0.05%, COC(=O)C1=C(C)N(Cc2ccccc2)C(=S)N[C@H]1c1ccccc1 14.1%, COC(=O)C1=C(C)N(Cc2ccccc2)C(=O)N[C@H]1c1cccc(F)c1 3.4%, O=C(CSc1nccc(=O)[nH]1)c1ccccc1Br 2.89%, COc1ccc(C)cc1NC(=O)CSc1nnnn1C1CCCC1 2.31%, Cc1cc(=O)[nH]c(NCc2ccc(Cl)cc2)n1 0.3%, Cc1ccsc1C(=O)NNC(=O)C1C2C=CC(C2)C1C(=O)O (configuration not stated) 0.87%, COc1ccc(OCc2nnc(SCC(=O)Nc3cccc(Cl)c3)o2)cc1 2.31%, CSc1nnc(-c2sc3cc(Cl)ccc3c2Cl)n1C 14%, CCn1c(SC)nnc1-c1nnc(SC)n1CC 3.28%, O=C(Cn1nc(-c2ccccc2)c2ccccc2c1=O)Nc1ccc(F)cc1 2.89%, COc1ccc(CNC(=O)c2coc(=O)c3ccccc23)cc1 5.17%, COc1ccc(CNC(=O)c2coc(=O)c3ccccc23)c(OC)c1 -0.36%, C#CCn1c(S(=O)(=O)Cc2ccccc2Cl)nc(-c2ccccc2)c1-c1ccccc1 -0.31%, C#CCn1c(S(=O)(=O)Cc2ccc(OC)cc2)nc(-c2ccccc2)c1-c1ccccc1 3.68%, Cc1cc([N+](=O)[O-])nn1CCCC(=O)O 5.17%, CN(NC(=O)c1cccc(Cl)c1)c1nc(-c2ccccc2)nnc1C(F)(F)F 3.22%, CCN(CC(=O)Nc1cc(Cl)ccc1C)C(=O)CSCc1c(C)noc1C 16.3%, CCN(CC(=O)Nc1cc(Cl)ccc1C)C(=O)CCOc1ccc(C)cc1 0.1%, COc1ccc(C(=O)NCC(=O)N/N=C/c2c(C)[nH]c3ccccc23)cc1 6.54%, COc1cc(C(=O)NCC(=O)N/N=C/c2c(C)[nH]c3ccccc23)cc(OC)c1OC 3.1%, CC(=O)c1ccc(N2CCN(C(=O)c3nn(Cc4ccccc4)c(=O)c4ccccc34)CC2)cc1 5.5%, COc1ccc(NC(=O)Cn2nnc(-c3ccccc3NC(=O)c3ccco3)n2)cc1 0.17%, COc1ccccc1NC(=O)c1sc2ncn(Cc3cccc4ccccc34)c(=O)c2c1C 2.87%, COc1ccccc1N(CC(=O)Nc1ccc(F)c(F)c1)S(C)(=O)=O 0.09%, O=c1ccn([C@@H]2O[C@H](CO)[C@@H](O)[C@H]2O)c(=O)[nH]1 -0.56%, Nc1ccn([C@@H]2O[C@H](CO)[C@@H](O)C2O)c(=O)n1 (some centres not stated) -2.12%, O=c1[nH]c(=O)n(C2OC(CO)C(O)C2O)cc1Br (configuration not stated) -0.14%, Nc1ccn([C@@H]2O[C@H](CO)[C@@H](O)[C@@H]2O)c(=O)n1 -0.64%, CCOc1ccccc1Nc1cc(C)nc2nnnn12 -1.74%, Cc1ccc(S(=O)(=O)[N-]c2nc3ccccc3nc2-n2cc[n+](CCC(C)C)c2)cc1 0.13%, COc1cc(NC(=S)N2CCN(Cc3ccccc3)CC2)cc(OC)c1 4.9%, Cc1cc(/C=C2\C(=O)NN(c3ccccc3)C2=O)c(C)n1-c1ccccc1O -1.31%, Cc1cc(/C=C2/NC(=O)NC2=O)c(C)n1-c1ccccn1 2.98%, Cc1cc(/C=C2/NC(=O)NC2=O)c(C)n1-c1ccncc1 19.7%, Cc1cc(/C=C2/C(=O)NN(c3ccccc3)C2=O)c(C)n1-c1cccc(O)c1 1.07%, Cc1cccc(-n2c(C)cc(/C=C3\NC(=O)NC3=O)c2C)c1 5.86%, Cc1cc(/C=C2/NC(=O)NC2=O)c(C)n1C 3.8%
